Results published in PubChem BioAssay AID743449 (Broad Institute, 2014).
Out of some 9,900 compounds screened, about 90 (0.9%) were called active. Inconclusive results (about 2%) are left out. The sample holds actives, similar compounds and a random draw of the others, so the mix is not that of the screen.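 How the source made its calls: active means mean normalized replicate activity at least 50 and at least half of replicates each reaching 50; inconclusive means only one of the two criteria met; inactive means neither criterion met.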

Test: reduction of CTGF mRNA in DLD1 cells – DLD1 colon cancer cells, RT-qPCR, single point, primary screen (AID 743449);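 further: 0% = neutral control wells and 100% = dasatinib control wells; higher means stronger suppression of CTGF expression like dasatinib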
Conditions: 24 h, at 12.5 µM, hits give high values

| SMILES | inhibition |
| --- | --- |
| C/C=C/c1ccc([C@H]2[C@@H](CNC(=O)CC3CC3)N(C(=O)CC)[C@H]2CO)cc1 | -13.1% (inactive) |
| COc1ccc(NC(=O)N2CCCCN3[C@@H](CO)[C@H](c4ccc(-c5ccccc5F)cc4)[C@@H]3C2)cc1 | 59.6% (active) |
| CC(C)(C)[S@@](=O)N1Cc2cc(C(=O)NCCN3CCCC3)nc(-c3cccc(-c4ccc(C#N)cc4)c3)c2[C@H]1CCO | -8.4% (inactive) |
| CC(C)N(C[C@H]1N[C@H](CO)[C@H]1c1ccccc1)S(=O)(=O)c1ccccc1 | -1.38% (inactive) |
| C[C@@H]1CN([C@@H](C)CO)C(=O)c2cc(NC(=O)Cc3ccccc3)ccc2O[C@@H](C)CCCCO[C@H]1CN(C)Cc1ccncc1 | 2.97% (inactive) |
| CC(C)(C)S(=O)N1Cc2cc(C(=O)NCc3ccc4c(c3)OCO4)nc(-c3cccc(-c4cccc(F)c4)c3)c2[C@@H]1CCO (stereo partly specified) | 55.2% (active) |
| C[C@@H]1CN([C@H](C)CO)C(=O)c2ccccc2-c2ccccc2CO[C@@H]1CN(C)Cc1cccnc1 | -8.82% (inactive) |
| CCCNC(=O)N1[C@H](C#N)[C@H](c2ccc(C#Cc3cccc(F)c3)cc2)[C@H]1CO | 12.2% (inactive) |
| C[C@H](CO)N1C[C@H](C)[C@@H](CN(C)Cc2cccc(C(F)(F)F)c2)OCc2cnnn2CCCC1=O | -35.1% (inactive) |
| CO[C@H]1CN(C)C(=O)c2ccc(NC(=O)c3nc4ccccc4s3)cc2OC[C@@H](C)N(Cc2cccnc2)C[C@@H]1C | 1.26% (inactive) |
| COCC#Cc1ccc([C@H]2[C@@H](CO)N3CCCCN(Cc4cccnc4)C[C@H]23)cc1 | -7.41% (inactive) |
| COCC(=O)Nc1ccc2c(c1)[C@H]1C[C@@H](CC(=O)N3CCOCC3)O[C@H](CO)[C@H]1O2 | -2.81% (inactive) |
| C[C@H](CO)N1C[C@H](C)[C@H](CN(C)C(=O)Nc2ccc(-c3ccccc3)cc2)OCc2ccccc2-c2ccccc2C1=O | 28.1% (inactive) |
| O=C(C1CCOCC1)N1CC[C@@H]2[C@@H](CO)Nc3ccc(-c4cccc(F)c4)cc3[C@@H]21 | -12.5% (inactive) |
| COc1ccc2c3c(n(C)c2c1)[C@@H](CO)N(Cc1ccncc1)CC31CN(C(=O)C2CCCCC2)C1 | 2.18% (inactive) |
| COc1ccccc1NC(=O)N1CCCCN2[C@H](CO)[C@H](c3ccc(-c4cccc(C#N)c4)cc3)[C@@H]2C1 | 52.5% (active) |
| CS(=O)(=O)N1CC(=O)N2[C@H](CO)[C@@H](c3ccc(C#Cc4ccc(F)cc4)cc3)[C@H]2C1 | 43.4% (inactive) |
| O=C(NC[C@H]1N[C@H](CO)[C@@H]1c1ccc(-c2cncnc2)cc1)C1CCCCC1 | -7.65% (inactive) |
| O=C(CC1CC1)N1CC(=O)N2[C@@H](CO)[C@H](c3ccc(/C=C/c4ccccc4)cc3)[C@@H]2C1 | 52.4% (active) |
| CCCC(=O)N1CC2(C1)CN(CC1CC1)[C@@H](CO)c1[nH]c3cc(OC)ccc3c12 | -16.5% (inactive) |
| OC[C@@H]1[C@@H](c2ccc(-c3cccnc3)cc2)[C@H]2CN(Cc3ccccn3)CCCCN12 | -1.92% (inactive) |
| COc1ccc(C(=O)N2C[C@@H]3[C@H](c4ccccc42)[C@H](CO)N3C(=O)NC(C)C)cc1 | -12.1% (inactive) |
| CC(C)(C)S(=O)N1Cc2cc(C(=O)NCc3ccc4c(c3)OCO4)nc(-c3cccc(-c4cc5ccccc5o4)c3)c2[C@H]1CCO (stereo partly specified) | 20.7% (inactive) |

| SMILES | inhibition |
| --- | --- |
| O=C(Cc1cccnc1)N1[C@H](CNCC2CCC2)[C@H](c2ccccc2)[C@@H]1CO | -21.2% (inactive) |
| C[C@H]1CN([C@@H](C)CO)C(=O)c2ccccc2-c2ccccc2CO[C@@H]1CN(C)S(=O)(=O)c1cn(C)cn1 | -12.7% (inactive) |
| C[C@@H]1CN([C@@H](C)CO)C(=O)c2ccccc2-c2ccccc2CO[C@@H]1CN(C)Cc1ccccc1C(F)(F)F | -64.4% (inactive) |
| COc1ccc(S(=O)(=O)N(C)C[C@H]2Oc3ccc(NC(=O)Nc4ccc(C(F)(F)F)cc4)cc3C(=O)N([C@@H](C)CO)C[C@@H]2C)cc1 | -95.1% (inactive) |
| C[C@H]1CN([C@@H](C)CO)C(=O)c2cccc(NC(=O)c3ccc(-c4nccs4)cc3)c2O[C@H]1CN(C)C(=O)Nc1ccc(C(F)(F)F)cc1 | 11.6% (inactive) |
| C[C@@H]1CCCCO[C@@H](CN(C)CC2CCCCC2)[C@@H](C)CN([C@@H](C)CO)C(=O)c2cc(NS(C)(=O)=O)ccc2O1 | 2.58% (inactive) |
| CC(C)(C)[S@@](=O)N1Cc2cc(C(=O)NCc3ccccn3)nc(-c3cccc(-c4ccccc4F)c3)c2[C@H]1CCO | -29.9% (inactive) |
| C[C@@H]1CN([C@H](C)CO)C(=O)CCCn2nncc2CO[C@H]1CN(C)C(=O)c1cc(-c2ccccc2)on1 | -10.9% (inactive) |
| O=C([C@H]1[C@H](CO)[C@H]2Cn3c(ccc(-c4ccc(F)cc4)c3=O)[C@H]2N1Cc1cocn1)N1CCCCC1 | 53.6% (active) |
| COc1ccc(C#Cc2ccc3c(c2)[C@H]2[C@H](CCN2S(=O)(=O)c2ccccc2C)[C@@H](CO)N3C)cc1 | -15.4% (inactive) |
| C[C@H]1CC=CC[C@@H](c2ccc(F)cc2)NC(=O)[C@H](Cc2ccccc2)N(C)C(=O)c2ccccc2O1 (mixture of isomers) | 64% (active) |
| Cc1noc(C)c1S(=O)(=O)N(C)C[C@H]1OCCCC[C@H](C)Oc2ccc(NC(=O)CCC(F)(F)F)cc2C(=O)N([C@@H](C)CO)C[C@@H]1C | 8.01% (inactive) |
| CC(=O)N1[C@H](CO)[C@H](c2ccccc2)[C@@H]1CN(C(=O)c1ccccc1F)C(C)C | 13% (inactive) |
| C[C@H]1CN([C@@H](C)CO)C(=O)c2cccc(NC(=O)c3nc4ccccc4s3)c2O[C@@H]1CN(C)C(=O)Nc1ccc2c(c1)OCO2 | 78.9% (active) |
| Cc1ccc(S(=O)(=O)N2CC[C@H]3[C@H](CO)Nc4ccc(-c5cccc(C(=O)N(C)C)c5)cc4[C@H]32)cc1 | 56.9% (active) |
| C[C@H](CO)N1C[C@H](C)[C@H](CN(C)C(=O)c2cc(-c3ccccc3)on2)OCc2cnnn2CCCC1=O | 29.3% (inactive) |
| COCC(=O)NC[C@@H]1[C@@H](c2ccccc2)[C@H](CO)N1C(=O)c1ccccc1 | 19.2% (inactive) |
| COc1cccc(C#Cc2ccc3c(c2)O[C@@H](CN(C)C(=O)CN2CCOCC2)[C@@H](C)CN([C@@H](C)CO)S3(=O)=O)c1 | 50.7% (active) |
| COc1ccc2c3c(n(C)c2c1)[C@@H](CO)N(Cc1ccncc1)CC31CN(C(=O)Nc2cccc(F)c2)C1 | 52.9% (active) |
| O=C(C[C@@H]1C=C[C@@H](NC(=O)c2ccncc2)[C@H](CO)O1)NCC1CC1 | 15.8% (inactive) |
| C[C@H]1CN([C@@H](C)CO)C(=O)c2cc(NS(=O)(=O)c3cn(C)cn3)ccc2O[C@H]1CN(C)S(=O)(=O)c1ccc(F)cc1 | -21.9% (inactive) |
| C[C@H]1CN([C@@H](C)CO)C(=O)c2cc(C#Cc3ccccc3)cnc2O[C@H]1CN(C)C(=O)c1ccccc1 | 65.3% (active) |
| CC(=O)N1CCCCN2[C@@H](CO)[C@H](c3ccc(-c4ccccc4)cc3)[C@@H]2C1 | 62% (active) |

| SMILES | inhibition |
| --- | --- |
| C[C@H]1CN([C@@H](C)CO)C(=O)c2cccc(NC(=O)c3ccc(-c4nccs4)cc3)c2O[C@@H]1CN(C)C(=O)Nc1ccc(C(F)(F)F)cc1 | 72.5% (active) |
| CCc1nc(N2[C@@H](C#N)[C@@H](c3ccccc3-c3ccc(F)cc3)[C@@H]2CO)sc1C | 10.1% (inactive) |
| O=C(NCC1CC1)[C@H]1[C@H](CO)[C@H]2Cn3c(ccc(-c4cccnc4)c3=O)[C@H]2N1Cc1cocn1 | -2.27% (inactive) |
| COc1ccccc1-c1cccc(-c2nc(C(=O)NCc3ccncc3)cc3c2[C@@H](CCO)N([S@](=O)C(C)(C)C)C3)c1 | 20% (inactive) |
| C[C@@H]1CN([C@H](C)CO)C(=O)CCCn2nncc2CO[C@H]1CN(C)Cc1ccc(C(=O)Nc2ccccc2N)cc1 | -132% (inactive) |
| C[C@H](CO)N1C[C@H](C)[C@@H](CN(C)S(=O)(=O)c2cccs2)Oc2ccc(NC(=O)Nc3cccc4ccccc34)cc2C1=O | 3.66% (inactive) |
| C[C@@H]1CN([C@H](C)CO)C(=O)c2ccccc2-c2ccccc2CO[C@@H]1CN(C)C(=O)Nc1cccc(C(F)(F)F)c1 | 14.3% (inactive) |
| CC(C)[C@H]1CC=CC[C@@H](C)Oc2ccccc2C(=O)N(C)[C@H](C(C)C)C(=O)N1 (mixture of isomers) | 34.9% (inactive) |
| COc1cccc(S(=O)(=O)N[C@H]2CC[C@@H](CC(=O)NC3Cc4ccccc4C3)O[C@H]2CO)c1 | 0.76% (inactive) |
| COc1ccc(-c2ccc([C@H]3[C@H](CO)N4C(=O)CN(C(=O)C5CC5)C[C@@H]34)cc2)cc1 | 4.63% (inactive) |
| Cc1noc(C)c1S(=O)(=O)N(C)C[C@H]1OCc2ccccc2-c2ccccc2C(=O)N([C@H](C)CO)C[C@H]1C | -25.8% (inactive) |
| COc1cccc(C#Cc2ccc3c(c2)O[C@@H](CN(C)C(=O)CN2CCOCC2)[C@@H](C)CN([C@H](C)CO)S3(=O)=O)c1 | 8.35% (inactive) |
| O=C(CN1CCOCC1)N1CC(=O)N2[C@H](C1)[C@@H](c1ccc(-c3cccc(F)c3)cc1)[C@@H]2CO | 10.6% (inactive) |
| CC(C)[C@@H]1CC=CC[C@@H](C)Oc2ccccc2C(=O)N(C)[C@H](Cc2ccccc2)C(=O)N1 (mixture of isomers) | 38.9% (inactive) |
| C[C@H](CO)N1C[C@H](C)[C@H](CN(C)C(=O)Nc2ccc(C(F)(F)F)cc2)Oc2c(NC(=O)c3ccc(-c4nccs4)cc3)cccc2C1=O | -20.1% (inactive) |
| Cc1ccc(S(=O)(=O)Nc2ccc3c(c2)CC(=O)N([C@@H](C)CO)C[C@H](C)[C@@H](CN(C)S(=O)(=O)c2ccccc2)O3)cc1 | -31.9% (inactive) |
| C[C@H]1CN([C@@H](C)CO)C(=O)c2cc(-c3ccncc3)cnc2O[C@@H]1CN(C)C(=O)CN1CCOCC1 | 4.89% (inactive) |
| COCC(=O)N1CC[C@@H]2[C@H]1c1cc(C#Cc3ccc(F)cc3)ccc1N[C@@H]2CO | 22.4% (inactive) |
| COc1ccccc1NC(=O)N1CCCCN2[C@H](CO)[C@H](c3ccc(-c4cccc(C#N)c4)cc3)[C@H]2C1 | 19.1% (inactive) |
| C[C@H](CO)N1C[C@H](C)[C@H](CN(C)Cc2ccccc2C(F)(F)F)OCc2ccccc2-c2ccccc2C1=O | 26.5% (inactive) |
| CC(C)(C)S(=O)N1Cc2cc(C(=O)NCc3ccc(Oc4ccccc4)cc3)nc(-c3cccc(-c4cccc(F)c4)c3)c2[C@@H]1CCO (stereo partly specified) | 9.98% (inactive) |
| O=C(Nc1ccc(C(F)(F)F)cc1)Nc1ccc2c(c1)[C@@H]1C[C@H](CC(=O)N3CCc4ccccc4C3)O[C@@H](CO)[C@@H]1O2 | -25% (inactive) |
